About 79,000 compounds went through this panel and 15% of them were active in at least one assay; those are over-represented in the sample as a whole. Activity calls are given as the source filed them. Cut-off read from the data, not from the text of the source: active = growth inhibition above about 70%; inactive = the rest.
Key:
[1] = NCI Yeast Anticancer Drug Screen. Data for the rad52 strain (AID 147);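 note: 0% = growth of vehicle-treated control cultures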; details: S. cerevisiae rad52 mutant growth inhibition, stronger effect = higher value
Method in brief: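 Compounds are applied to a genetically defined yeast strain lacking normal DNA damage repair, and inhibition of growth is expressed relative to cultures given vehicle only.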

[2] = NCI Yeast Anticancer Drug Screen. Data for the wt1 strain (AID 149);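 note: 0% = growth of vehicle-treated wt1 cultures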; details: S. cerevisiae wt1 strain (SPY 50644) growth inhibition, stronger effect = higher value
Method in brief: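 wt1 strain grown with compound or vehicle; inhibition taken from the growth difference.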

[3] = NCI Yeast Anticancer Drug Screen. Data for the rad50EPP+ strain (AID 151);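 note: 0% = growth of vehicle-treated control cultures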; details: S. cerevisiae rad50 mutant strain, stronger effect = higher value
Method in brief: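 Compounds were applied to the rad50EPP+ yeast strain, which bears a defined DNA repair alteration, and growth inhibition was determined relative to vehicle-treated cultures.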

[4] = NCI Yeast Anticancer Drug Screen. Data for the mgt1 strain (AID 153); details: S. cerevisiae mgt1 mutant growth inhibition, stronger effect = higher value
Method in brief: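 Strain: mgt1 yeast, one of a set carrying defined DNA damage repair or cell cycle control alterations. Compound-treated growth compared with vehicle.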

[5] = NCI Yeast Anticancer Drug Screen. Data for the rad50 strain (AID 155);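 note: 0% = growth of vehicle-only cultures of the same strain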; details: S. cerevisiae rad50 strain growth inhibition, stronger effect = higher value
Method in brief: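 DNA repair mutant yeast, compound exposure, growth read-out; inhibition is taken relative to vehicle.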

[6] = NCI Yeast Anticancer Drug Screen. Data for the mec2-1 strain (AID 157); details: S. cerevisiae mec2-1 strain, stronger effect = higher value
Method in brief: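 Strain: mec2-1 (DNA repair/cell cycle alteration). Compound exposure, then growth measured; inhibition expressed relative to vehicle.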

[7] = NCI Yeast Anticancer Drug Screen. Data for the rad14 strain (AID 159);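 note: 0% = growth of vehicle-treated control cultures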; details: S. cerevisiae rad14 strain growth inhibition, stronger effect = higher value
Method in brief: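 DNA repair-defective yeast, compound-exposed; % growth inhibition derived by comparison with vehicle-treated controls.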

[8] = NCI Yeast Anticancer Drug Screen. Data for the sgs1 mgt1 strain (AID 161);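 note: 0% = growth of cultures given vehicle only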; details: S. cerevisiae sgs1 mgt1 strain, stronger effect = higher value
Method in brief: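 Test agents were incubated with a DNA-repair-mutant yeast strain. Growth was then read and compared against vehicle-treated controls.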

[9] = NCI Yeast Anticancer Drug Screen. Data for the CLN2oe strain (AID 163);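 note: 0% = growth of vehicle-only control cultures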; details: S. cerevisiae CLN2oe strain, stronger effect = higher value
Method in brief: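 Growth of a genetically modified yeast strain is measured after compound exposure and compared with cultures given vehicle alone.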

[10] = NCI Yeast Anticancer Drug Screen. Data for the cln2 rad14 strain (AID 165);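 note: 0% = growth equal to vehicle treated cultures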; details: S. cerevisiae cln2 rad14 strain, stronger effect = higher value
Method in brief: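 Compounds are applied to the cln2 rad14 yeast strain, and growth is then compared with that of vehicle-treated cultures to give inhibition.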

[11] = NCI Yeast Anticancer Drug Screen. Data for the bub3 strain (AID 167); details: S. cerevisiae bub3 mutant strain, stronger effect = higher value
Method in brief: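 In this screen, a yeast mutant lacking normal mitotic checkpoint function is challenged with compound. Relative growth versus vehicle gives the inhibition value.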

[12] = NCI Yeast Anticancer Drug Screen. Data for the wt2 strain (AID 169);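 note: 0% = growth of vehicle-treated yeast cultures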; details: S. cerevisiae wt2 strain growth inhibition, stronger effect = higher value
Method in brief: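 This strain belongs to a panel of yeast strains with defined genetic alterations in DNA damage repair or cell cycle control. Compounds are applied, and growth inhibition is measured against vehicle-treated cultures.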

[13] = NCI Yeast Anticancer Drug Screen. Data for the mlh1 strain (AID 171);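 note: 0% = growth of vehicle-treated control cultures of the same strain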; details: S. cerevisiae mlh1 strain growth inhibition, stronger effect = higher value
Method in brief: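 Growth of the mutant yeast strain after compound exposure, expressed as inhibition relative to vehicle-only controls.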

[14] = NCI Yeast Anticancer Drug Screen. Data for the sgs1 strain (AID 173);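 note: 0% = growth of vehicle-only control cultures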; details: S. cerevisiae sgs1 mutant, stronger effect = higher value
Method in brief: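 Growth of a yeast strain bearing a defined genetic alteration is measured after compound treatment. Inhibition is expressed relative to vehicle-only controls.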

[15] = NCI Yeast Anticancer Drug Screen. Data for the mlh1 rad18 strain (AID 175); details: S. cerevisiae mlh1 rad18 strain growth inhibition, stronger effect = higher value
Method in brief: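 Read-out is yeast growth inhibition, calculated against vehicle-only controls. The compound was applied to a strain engineered with DNA damage repair alterations.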

[16] = NCI Yeast Anticancer Drug Screen. Data for the rad18 strain (AID 177); details: S. cerevisiae rad18 mutant growth inhibition, stronger effect = higher value
Method in brief: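 Growth of the mutant yeast strain after compound exposure, normalised to vehicle-only cultures.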

[17] = at 5.0 µM (retest, dose inferred, filed as 0.5)
[18] = at 50.0 µM (retest, dose inferred, filed as 5.0)

Measured: growth inhibition

Cc1cc(C(C)(C)C)c(OCCCN2CCOCC2)c(C(C)(C)C)c1
active: [1]; at 100.0 µM 96% | [4]; at 100.0 µM 99% | [5]; at 50.0 µM 75.5% | [5]; at 100.0 µM 94% | [6]; at 100.0 µM 98% | [7]; at 100.0 µM 99% | [8]; at 50.0 µM 82.2% | [9]; at 100.0 µM 97% | [11]; at 50.0 µM 75.5% | [11]; at 100.0 µM 94% | [12]; at 100.0 µM 98% | [13]; at 100.0 µM 97% | [14]; at 100.0 µM 98% | [15]; at 50.0 µM 83.8% | [16]; at 100.0 µM 98%
inactive: [1]; at 1.2 µM -5% | [1]; at 3.7 µM -9% | [1]; at 11.0 µM -14% | [1]; at 33.0 µM -3% | [2]; at 1.2 µM -1% | [2]; at 3.7 µM 0% | [2]; at 11.0 µM -3% | [2]; at 33.0 µM -7% | [2]; at 100.0 µM 62% | [3]; at 1.2 µM 0% | [3]; at 3.7 µM 3% | [3]; at 11.0 µM 3% | [3]; at 33.0 µM 19% | [3]; at 100.0 µM 47% | [4]; at 1.2 µM 0% | [4]; at 3.7 µM -4% | [4]; at 11.0 µM -9% | [4]; at 33.0 µM 4% | [5]; at 1.2 µM -1% | [5]; at 3.7 µM -6% | [5]; [17] 5% | [5]; at 11.0 µM 5% | [5]; at 33.0 µM 8% | [5]; [18] 50% | [6]; at 1.2 µM -1% | [6]; at 3.7 µM -5% | [6]; [17] -2% | [6]; at 11.0 µM -8% | [6]; at 33.0 µM -4% | [6]; [18] 12% | [6]; at 50.0 µM 59.5% | [7]; at 1.2 µM -2% | [7]; at 3.7 µM -1% | [7]; at 11.0 µM -5% | [7]; at 33.0 µM 15% | [8]; [17] 2% | [8]; [18] -10% | [9]; at 1.2 µM -5% | [9]; at 3.7 µM -4% | [9]; at 11.0 µM -15% | [9]; at 33.0 µM -17% | [10]; [17] -21% | [10]; [18] -81% | [10]; at 50.0 µM 24.3% | [11]; at 1.2 µM -5% | [11]; at 3.7 µM -1% | [11]; [17] -15% | [11]; at 11.0 µM -32% | [11]; at 33.0 µM 6% | [11]; [18] -10% | [12]; at 1.2 µM -2% | [12]; at 3.7 µM -3% | [12]; at 11.0 µM -8% | [12]; at 33.0 µM 9% | [13]; at 1.2 µM 3% | [13]; at 3.7 µM 2% | [13]; at 11.0 µM -3% | [13]; at 33.0 µM -16% | [14]; at 1.2 µM 0% | [14]; at 3.7 µM 0% | [14]; at 11.0 µM 0% | [14]; at 33.0 µM 25% | [15]; [17] -7% | [15]; [18] 48% | [16]; at 1.2 µM -1% | [16]; at 3.7 µM -7% | [16]; at 11.0 µM -19% | [16]; at 33.0 µM -9%

Reference: PubChem BioAssay (NCI)
